Reference: PubChem BioAssay (Tox21)
Values without a mark were called inactive. Results filed as inconclusive are left out. Entries that show only a call come without a potency. Calls of active or inactive are those of the source. Unless noted, calls come from the whole dose curve; as a rule, active = well fitted curve in the direction sought with a large enough effect in the repeat runs; inconclusive = weak or mixed curves; inactive = no such curve, though single readings can be large; an effect the other way counts as inactive or inconclusive.

Key:
[1] = A CellTox Green Cytotoxicity Assay to monitor cytotoxicity in HEK293 cells - 32 hour (AID 1224881); note: nearly all actives have a fitted effect of over 40% in size; note: potency is the fitted concentration of half-maximal effect
How it was run: (§1)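 Cells (HEK293, 600/well) and dye reagent are dispensed together. After 5 h at 37 C, 23 nL compound is pinned in. Plates stay at 37 C for 40 h with fluorescence read at 0h, 8h, 16h, 24h, 32h and 40h.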

[2] = A CellTox Green Cytotoxicity Assay to monitor cytotoxicity in HepG2 cells - 0 hour (AID 1224882); note: nearly all actives have a fitted effect of over 35% in size; note: potency is the fitted concentration of half-maximal effect
How it was run: (§2)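 Cells and non-lytic dye reagent are dispensed together (600 HepG2 cells/well) and incubated 5 h before DMSO compound transfer. Kinetic fluorescence is then recorded in the same wells during 40 h at 37 C.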

[3] = A CellTox Green Cytotoxicity Assay to monitor cytotoxicity in HepG2 cells - 32 hour (AID 1224883); note: nearly all actives have a fitted effect of over 50% in size; note: potency is the fitted concentration of half-maximal effect
How it was run: as §2

[4] = A CellTox Green Cytotoxicity Assay to monitor cytotoxicity in HEK293 cells - 8 hour (AID 1224884); note: nearly all actives have a fitted effect of over 35% in size; note: potency is the fitted concentration of half-maximal effect
How it was run: as §1

[5] = qHTS RealTime-Glo MT Cell Viability Assay in HepG2 cells - 16 hour (AID 1224885); note: nearly all actives have a fitted effect of over 50% in size
How it was run: (§3)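 Tox21 10K library screened in qHTS format on HepG2 cells carrying RealTime-Glo reagents. Compounds were added after a 5 h preincubation, and the luminescent signal from continuous culture was measured repeatedly during 40 h treatment.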

[6] = qHTS RealTime-Glo MT Cell Viability Assay in HEK293 cells - 24 hour (AID 1224886); note: nearly all actives have a fitted effect of over 50% in size; note: potency is the fitted concentration of half-maximal effect
How it was run: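 Luminescence generated by NanoLuc from substrate produced by living HEK293 cells served as the viability signal. Each value reflects the reading at its stated time point during continuous 40 h compound exposure at 37 C.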

[7] = qHTS RealTime-Glo MT Cell Viability Assay in HEK293 cells - 8 hour (AID 1224887); note: nearly all actives have a fitted effect of over 50% in size; note: potency is the fitted concentration of half-maximal effect
How it was run: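 Real-time viability in HEK293: signal arises when living cells convert a prosubstrate for NanoLuc in the medium, so luminescence tracks viable cell number. Compound (23 nL, DMSO) added 5 h post-seeding; kinetic reads at 0–40 h, 37 C.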

[8] = A CellTox Green Cytotoxicity Assay to monitor cytotoxicity in HEK293 cells - 16 hour (AID 1224888); note: nearly all actives have a fitted effect of over 35% in size; note: potency is the fitted concentration of half-maximal effect
How it was run: as §1

[9] = qHTS RealTime-Glo MT Cell Viability Assay in HepG2 cells - 0 hour (AID 1224889); note: nearly all actives have a fitted effect of over 50% in size
How it was run: as §3

[10] = A CellTox Green Cytotoxicity Assay to monitor cytotoxicity in HepG2 cells - 8 hour (AID 1224890); note: nearly all actives have a fitted effect of over 45% in size; note: potency is the fitted concentration of half-maximal effect
How it was run: as §2

[11] = qHTS assay to identify small molecule antagonists of the estrogen receptor alpha (ER-alpha) signaling pathway using the BG1 cell line in the presence of 0.1 nM 17-beta-estradiol - cell viability counter screen (AID 1259241); note: nearly all actives have a fitted effect of over 40% in size
How it was run: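 Live-cell protease activity (CellTiter-Fluor fluorescence, 30 min) was read in the same wells after VM7Luc4E2 cells had been exposed to compounds with 0.1 nM 17beta-estradiol for 22 hr at 37C.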

[12] = qHTS assay to identify small molecule antagonists of the androgen receptor (AR) signaling pathway using the MDA cell line in the presence of 0.5 nM R1881 - cell viability counter screen (AID 1259242); note: nearly all actives have a fitted effect of over 45% in size
How it was run: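 Steps: plate MDA-kb2 cells, rest 5 hr at 37C without CO2; pin in compounds in DMSO; add R1881 to 0.5 nM final; incubate 16 hr; add CellTiter-Fluor, 30 min; read fluorescence.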

[13] = qHTS assay to identify small molecule HDAC inhibitors (AID 1259364); note: potency is the fitted concentration of half-maximal effect;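 note: wild-type HCT-116 cells with endogenous class I/II HDAC activity; nearly all actives have a fitted effect of over 45% in size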
How it was run: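 Cells (HCT-116, wild type) are seeded at 1,500 per well, incubated overnight, treated with compound in DMSO for 2 hr, then developed with HDAC-Glo I/II reagent for 30 min at room temperature.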

[14] = qHTS assay to identify small molecule HDAC inhibitors - cell viability counter screen (AID 1259365)
How it was run: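 HCT-116 (wild type), 1,500 cells/well, overnight 37C/5% CO2; compound in DMSO 2hr; CellTiter-Glo 30min RT; luminescence read.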

[15] = qHTS assay to identify small molecule antagonists of the sonic hedgehog signaling (Shh) pathway - cell viability counter screen (AID 1259367); note: nearly all actives have a fitted effect of over 55% in size
How it was run: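 Tox21 library chemicals were tested on a Gli1-Luc NIH/3T3 clone (2,000 cells/well) stimulated by conditioned medium; viability was quantified as fluorescence from CellTiter-Fluor reagent added at 23 hr.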

[16] = qHTS assay to identify small molecule agonists of the sonic hedgehog signaling (Shh) pathway (AID 1259368; calls by dose curve;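 note: NIH/3T3-derived 3T3Gli1-Luc cells carrying a stable Gli1-driven firefly luciferase reporter; series mostly up to about 92 µM; nearly all actives have a fitted effect of over 15% in size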)
How it was run: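 Cells of a mouse NIH/3T3 clone stably expressing luciferase under the Gli1 transcriptional response element are exposed to test chemicals for 24 hr at 37 C. Pathway activation is detected as a rise in luminescence.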

[17] = biological target: Estrogen receptor (Homo sapiens) (UniProt P03372); test: qHTS assay to identify small molecule antagonists of the estrogen receptor alpha (ER-alpha) signaling pathway using the BG1 cell line in the presence of 0.1 nM 17-beta-estradiol (AID 1259244); note: nearly all actives have a fitted effect of over 50% in size
Sequence of Estrogen receptor (Homo sapiens) (P03372 whole entry, looked up): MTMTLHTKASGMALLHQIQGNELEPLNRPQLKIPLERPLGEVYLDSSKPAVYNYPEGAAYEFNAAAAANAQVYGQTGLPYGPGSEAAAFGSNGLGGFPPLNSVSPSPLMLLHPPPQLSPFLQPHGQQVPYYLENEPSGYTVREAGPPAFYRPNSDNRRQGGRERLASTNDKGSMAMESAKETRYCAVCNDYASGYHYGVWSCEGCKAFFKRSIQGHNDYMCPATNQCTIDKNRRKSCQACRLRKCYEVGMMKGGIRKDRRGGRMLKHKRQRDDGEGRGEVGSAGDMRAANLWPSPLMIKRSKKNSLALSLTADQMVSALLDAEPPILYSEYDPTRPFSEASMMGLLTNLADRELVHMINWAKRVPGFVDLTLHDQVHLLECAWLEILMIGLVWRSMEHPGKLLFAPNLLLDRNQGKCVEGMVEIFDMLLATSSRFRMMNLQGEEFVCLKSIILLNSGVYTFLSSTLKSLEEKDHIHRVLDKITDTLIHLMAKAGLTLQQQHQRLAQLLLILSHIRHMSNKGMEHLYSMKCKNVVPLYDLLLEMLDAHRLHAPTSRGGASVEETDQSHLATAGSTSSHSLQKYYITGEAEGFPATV
How it was run: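 Antagonist mode: compounds in DMSO are pinned onto VM7Luc4E2 reporter cells, 0.1 nM final 17beta-estradiol is added, and after 22 h at 37C luciferase luminescence is measured with ONE-Glo.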

[18] = qHTS assay to identify small molecule agonists of the sonic hedgehog signaling (Shh) pathway - cell viability counter screen (AID 1259366); note: nearly all actives have a fitted effect of over 50% in size
How it was run: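 CellTiter-Fluor fluorescence read-out, 1 hr at 37C, added after 23hr compound exposure. Cells: 3T3 Gli1-Luc, an NIH/3T3 clone with stably integrated Gli1-Luc reporter, plated 4hr before compound.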

Question: With CCCC(=O)OCCc1ccccc1 as the molecule, how does the Potency [1] read?
Answer: Its Potency is 49 µM (active).

Question: And the Potency [2]?
Answer: The Potency was 38.9 µM (active).

Question: What about the Potency [3] of the same molecule?
Answer: Its Potency is 43.6 µM (active).

Question: And the Potency [4]?
Answer: Its Potency is 38.9 µM (active).

Question: What about the Potency [5] of the same molecule?
Answer: The Potency was “inactive”.

Question: What about the Potency [6] of the same molecule?
Answer: Its Potency is “inactive”.

Question: What about the Potency [7] of the same molecule?
Answer: The Potency was “inactive”.

Question: And the Potency [8]?
Answer: Its Potency is 43.6 µM (active).

Question: And the Potency [9]?
Answer: Its Potency is “inactive”.

Question: And the Potency [10]?
Answer: The Potency was 43.6 µM (active).

Question: What about the Potency [11] of the same molecule?
Answer: The Potency was “inactive”.

Question: And the Potency [12]?
Answer: Its Potency is “inactive”.

Question: What about the Potency [13] of the same molecule?
Answer: Its Potency is “inactive”.

Question: And the Potency [14]?
Answer: Its Potency is “inactive”.

Question: What about the Potency [15] of the same molecule?
Answer: Its Potency is “inactive”.

Question: What about the Potency [16] of the same molecule?
Answer: The Potency was “inactive”.

Question: Which results are given for O=c1oc2cc(O)ccc2c2oc3cc(O)ccc3c12?
Answer: Potency [1]: inactive; Potency [2]: inactive; Potency [3]: inactive; Potency [4]: inactive; Potency [5]: inactive; Potency [6]: 21 µM (active); Potency [7]: 16.7 µM (active); Potency [8]: inactive; Potency [9]: inactive; Potency [10]: inactive; Potency [11]: inactive; Potency [12]: inactive; Potency [13]: 9.29 µM (active)

Question: Which Potency [1] does the source give for C1CCC(SSC2CCCCC2)CC1 here?
Answer: The Potency was “inactive”.

Question: What about the Potency [2] of the same molecule?
Answer: Its Potency is “inactive”.

Question: What about the Potency [3] of the same molecule?
Answer: Its Potency is “inactive”.

Question: What about the Potency [4] of the same molecule?
Answer: Its Potency is “inactive”.

Question: And the Potency [5]?
Answer: Its Potency is “inactive”.

Question: And the Potency [6]?
Answer: Its Potency is “inactive”.

Question: And the Potency [7]?
Answer: The Potency was “inactive”.

Question: What about the Potency [8] of the same molecule?
Answer: Its Potency is “inactive”.

Question: What about the Potency [9] of the same molecule?
Answer: The Potency was “inactive”.

Question: What about the Potency [10] of the same molecule?
Answer: The Potency was “inactive”.

Question: And the Potency [11]?
Answer: The Potency was “inactive”.

Question: What about the Potency [12] of the same molecule?
Answer: Its Potency is “inactive”.

Question: And the Potency [17]?
Answer: The Potency was “inactive”.

Question: What about the Potency [13] of the same molecule?
Answer: The Potency was “inactive”.

Question: What about the Potency [14] of the same molecule?
Answer: Its Potency is “inactive”.

Question: And the Potency [15]?
Answer: The Potency was “inactive”.

Question: What about the Potency [16] of the same molecule?
Answer: The Potency was “inactive”.

Question: With C=Cc1cccc(C)c1 as the molecule, how does the Potency [1] read?
Answer: Its Potency is “inactive”.

Question: And the Potency [2]?
Answer: The Potency was “inactive”.

Question: And the Potency [3]?
Answer: The Potency was “inactive”.

Question: What about the Potency [4] of the same molecule?
Answer: The Potency was “inactive”.

Question: And the Potency [5]?
Answer: The Potency was “inactive”.

Question: And the Potency [6]?
Answer: The Potency was “inactive”.

Question: And the Potency [7]?
Answer: Its Potency is “inactive”.

Question: And the Potency [8]?
Answer: Its Potency is “inactive”.

Question: And the Potency [9]?
Answer: The Potency was “inactive”.

Question: What about the Potency [10] of the same molecule?
Answer: The Potency was “inactive”.

Question: What about the Potency [11] of the same molecule?
Answer: The Potency was “inactive”.

Question: And the Potency [12]?
Answer: Its Potency is “inactive”.

Question: And the Potency [17]?
Answer: The Potency was “inactive”.

Question: And the Potency [13]?
Answer: The Potency was “inactive”.

Question: What about the Potency [14] of the same molecule?
Answer: Its Potency is “inactive”.

Question: And the Potency [18]?
Answer: The Potency was “inactive”.

Question: What about the Potency [15] of the same molecule?
Answer: Its Potency is “inactive”.

Question: What about the Potency [16] of the same molecule?
Answer: The Potency was “inactive”.

Question: What does the source list for c1ccc(SSc2ccccc2)cc1?
Answer: Potency [1]: inactive; Potency [2]: inactive; Potency [3]: inactive; Potency [4]: inactive; Potency [5]: inactive; Potency [6]: inactive; Potency [7]: inactive; Potency [8]: inactive; Potency [9]: inactive; Potency [10]: inactive; Potency [11]: inactive; Potency [12]: inactive; Potency [17]: inactive; Potency [13]: inactive; Potency [14]: inactive; Potency [18]: inactive; Potency [15]: inactive; Potency [16]: inactive

Question: Which Potency [1] does the source give for O=C(O)c1cccc(C(F)(F)F)c1 here?
Answer: The Potency was “inactive”.

Question: And the Potency [2]?
Answer: Its Potency is “inactive”.

Question: What about the Potency [3] of the same molecule?
Answer: The Potency was “inactive”.

Question: And the Potency [4]?
Answer: The Potency was “inactive”.

Question: And the Potency [5]?
Answer: The Potency was “inactive”.

Question: And the Potency [6]?
Answer: The Potency was “inactive”.

Question: And the Potency [7]?
Answer: Its Potency is “inactive”.

Question: And the Potency [8]?
Answer: The Potency was “inactive”.

Question: And the Potency [9]?
Answer: Its Potency is “inactive”.

Question: What about the Potency [10] of the same molecule?
Answer: The Potency was “inactive”.

Question: And the Potency [11]?
Answer: The Potency was “inactive”.

Question: And the Potency [12]?
Answer: The Potency was “inactive”.

Question: And the Potency [17]?
Answer: Its Potency is “inactive”.

Question: And the Potency [13]?
Answer: The Potency was “inactive”.

Question: And the Potency [14]?
Answer: Its Potency is “inactive”.

Question: And the Potency [18]?
Answer: The Potency was “inactive”.

Question: What about the Potency [15] of the same molecule?
Answer: The Potency was “inactive”.

Question: And the Potency [16]?
Answer: Its Potency is “inactive”.

Question: Which Potency [1] does the source give for COc1cc(C)ccc1O here?
Answer: Its Potency is “inactive”.

Question: And the Potency [2]?
Answer: Its Potency is “inactive”.

Question: And the Potency [3]?
Answer: The Potency was “inactive”.

Question: What about the Potency [4] of the same molecule?
Answer: The Potency was “inactive”.

Question: What about the Potency [5] of the same molecule?
Answer: The Potency was “inactive”.

Question: What about the Potency [6] of the same molecule?
Answer: The Potency was “inactive”.

Question: And the Potency [7]?
Answer: The Potency was “inactive”.

Question: And the Potency [8]?
Answer: Its Potency is “inactive”.

Question: And the Potency [9]?
Answer: The Potency was “inactive”.

Question: What about the Potency [10] of the same molecule?
Answer: The Potency was “inactive”.

Question: And the Potency [11]?
Answer: The Potency was “inactive”.

Question: And the Potency [12]?
Answer: Its Potency is “inactive”.

Question: And the Potency [17]?
Answer: Its Potency is “inactive”.

Question: And the Potency [13]?
Answer: Its Potency is “inactive”.

Question: And the Potency [14]?
Answer: Its Potency is “inactive”.

Question: What about the Potency [18] of the same molecule?
Answer: The Potency was “inactive”.

Question: And the Potency [16]?
Answer: The Potency was “inactive”.
